In PubChem BioAssay (EPA / NIEHS):
Activity calls are given as the source filed them. Rule for the calls: active = hit-call score of the fitted dose curve at least 0.9, where 1 is the maximum; inactive = score below 0.9.

Columns and labels:
Details in all cases: mRNA level, 48 h; actives raise or lower the signal
[1] = read-out: Peroxisomal acyl-coenzyme A oxidase 1 (ACOX1) gene, ACOX1 (gene 51); experiment: LTEA_HepaRG_ACOX1: Life Technologies and Expression Analysis (LTEA) Assay for Peroxisomal acyl-coenzyme A oxidase 1 (ACOX1) gene using HepaRG (AID 2283467)
How it was run: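 Measured by qRT-PCR against three housekeeping genes: ACOX1 transcript change in human HepaRG cells after 48 h dosing. Concentrations ran up to 100 uM in half-log steps. Curves were fitted bidirectionally relative to 0.5% DMSO.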

[2] = read-out: Alkaline Phosphatase, Placental (ALPP) gene, ALPP (gene 250); experiment: LTEA_HepaRG_ALPP: Life Technologies and Expression Analysis (LTEA) Assay for Alkaline Phosphatase, Placental (ALPP) gene using HepaRG (AID 2283468)
How it was run: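 Expression of ALPP was quantified by qRT-PCR against three housekeeping genes in human HepaRG cultures treated for 48 h with an eight-point concentration series up to 100 uM. Activity in either direction was fitted relative to 0.5% DMSO.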

[3] = read-out: Bcl-2 (BAD) gene, BAD (gene 572); experiment: LTEA_HepaRG_BAD: Life Technologies and Expression Analysis (LTEA) Assay for Bcl-2 (BAD) gene using HepaRG (AID 2283469)
How it was run: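 BAD transcript change, measured by qRT-PCR against three housekeeping genes and fitted in both directions relative to 0.5% DMSO, after 48 h chemical treatment of human HepaRG liver cells at concentrations up to 100 uM.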

[4] = read-out: Bcl-2 (BAX) gene, BAX (gene 581); experiment: LTEA_HepaRG_BAX: Life Technologies and Expression Analysis (LTEA) Assay for Bcl-2 (BAX) gene using HepaRG (AID 2283470)
How it was run: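 Differentiated HepaRG cells exposed 48 h in serum-free induction medium, eight half-log concentrations from 100 uM, in duplicate, 0.5% DMSO vehicle. BAX mRNA by TaqMan qRT-PCR, normalised to ACTB, GAPDH and POLR2A.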

[5] = read-out: adenosine kinase (ADK) gene, ADK (gene 132); experiment: LTEA_HepaRG_ADK: Life Technologies and Expression Analysis (LTEA) Assay for adenosine kinase (ADK) gene using HepaRG (AID 2283471)
How it was run: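 Differentiated HepaRG cells dosed 48 h in serum-free induction medium, 0.5% DMSO vehicle, eight half-log concentrations from 100 uM, in duplicate. ADK mRNA by TaqMan qRT-PCR normalised to ACTB, GAPDH, POLR2A; bidirectional fit versus DMSO.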

[6] = read-out: Alpha-fetoprotein (AFP) gene, AFP (gene 174); experiment: LTEA_HepaRG_AFP: Life Technologies and Expression Analysis (LTEA) Assay for Alpha-fetoprotein (AFP) gene using HepaRG (AID 2283472)
How it was run: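 Differentiated human HepaRG cells exposed 48 h in serum-free induction medium, 8-point half-log series from 100 uM in 0.5% DMSO, duplicate. AFP mRNA by qRT-PCR, normalized to ACTB, GAPDH, POLR2A; bidirectional fit vs DMSO.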

BCL2L11 (gene 10018) = experiment: LTEA_HepaRG_BCL2L11: Life Technologies and Expression Analysis (LTEA) Assay for Bcl-2 (BCL2L11) gene using HepaRG (AID 2283473)
How it was run: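 Cells were plated, cultured 48 h, switched to serum-free induction medium, then dosed in duplicate for 48 h at eight half-log concentrations up to 100 uM. Lysates underwent RNA isolation and TaqMan qRT-PCR; gain or loss versus DMSO was fitted.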

[7] = read-out: Apolipoprotein A-V (APOA5) gene, APOA5 (gene 116519); experiment: LTEA_HepaRG_APOA5: Life Technologies and Expression Analysis (LTEA) Assay for Apolipoprotein A-V (APOA5) gene using HepaRG (AID 2283474)
How it was run: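 Human liver HepaRG cells are treated 48 h with test chemicals (100 uM top, half-log dilutions, 0.5% DMSO). APOA5 mRNA induction or loss is measured by qRT-PCR relative to vehicle.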

[8] = read-out: Apoptosis regulator Bcl-2 (Homo sapiens) (UniProt P10415); experiment: LTEA_HepaRG_BCL2: Life Technologies and Expression Analysis (LTEA) Assay for Bcl-2 gene using HepaRG (AID 2283475)
How it was run: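 Differentiated human HepaRG cells in serum-free induction medium exposed 48 h, in duplicate, to 8-point half-log series from 100 uM in 0.5% DMSO. BCL2 mRNA by qRT-PCR (TaqMan/Fluidigm), normalized to ACTB, GAPDH, POLR2A; bidirectional fit against DMSO.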

[9] = read-out: Bcl-2 (BID) gene, BID (gene 637); experiment: LTEA_HepaRG_BID: Life Technologies and Expression Analysis (LTEA) Assay for Bcl-2 (BID) gene using HepaRG (AID 2283476)
How it was run: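 Gene expression by qRT-PCR in HepaRG cells after 48 h exposure, duplicate wells, eight half-log concentrations topping at 100 uM in 0.5% DMSO. Normalized to ACTB, GAPDH, POLR2A; bidirectional fitting relative to DMSO.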

Caspase-3 (Homo sapiens) = Caspase-3 (Homo sapiens) (UniProt P42574); experiment: LTEA_HepaRG_CASP3: Life Technologies and Expression Analysis (LTEA) Assay for cysteine-aspartic acid protease (CASP3) using HepaRG (AID 2283477)
How it was run: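 In HepaRG liver cells dosed for 48 h at up to 100 uM (eight-point, duplicate), CASP3 expression changes are scored by qRT-PCR. Activity is fitted in both directions with 0.5% DMSO as baseline.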

[10] = read-out: Cytochrome P450 (CYP24A1), CYP24A1 (gene 1591); experiment: LTEA_HepaRG_CYP24A1: Life Technologies and Expression Analysis (LTEA) Assay for Cytochrome P450 (CYP24A1) using HepaRG (AID 2283478)
How it was run: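 Human liver HepaRG cultures receive each chemical for 48 h across an eight-point half-log series topping at 100 uM in 0.5% DMSO. Induction or suppression of CYP24A1 mRNA is scored relative to vehicle after housekeeping-gene normalization.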

[11] = read-out: Cytochrome P450 (CYP1A2), CYP1A2 (gene 1544); experiment: LTEA_HepaRG_CYP1A2: Life Technologies and Expression Analysis (LTEA) Assay for Cytochrome P450 (CYP1A2) using HepaRG (AID 2283479)
How it was run: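 Assesses CYP1A2 mRNA in human HepaRG liver cells after 48 h chemical exposure at up to 100 uM. Values come from qRT-PCR with bidirectional curve fitting relative to DMSO.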

[12] = read-out: cysteine-aspartic acid protease (CASP8), CASP8 (gene 841); experiment: LTEA_HepaRG_CASP8: Life Technologies and Expression Analysis (LTEA) Assay for cysteine-aspartic acid protease (CASP8) using HepaRG (AID 2283480)
How it was run: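 HepaRG, 48 h exposure, duplicate wells; 8 conc, half-log from 100 uM, 0.5% DMSO. Serum-free induction medium. CASP8 mRNA by TaqMan qRT-PCR, norm. ACTB/GAPDH/POLR2A; gain/loss fitted vs DMSO.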

[13] = read-out: Cytochrome P450 (CYP2B6), CYP2B6 (gene 1555); experiment: LTEA_HepaRG_CYP2B6: Life Technologies and Expression Analysis (LTEA) Assay for Cytochrome P450 (CYP2B6) using HepaRG (AID 2283481)
How it was run: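 Using 48 h treatment of HepaRG cells in serum-free induction medium, concentrations spanned half-log steps from 100 uM in 0.5% DMSO vehicle. CYP2B6 mRNA induction or loss is scored by qRT-PCR against DMSO.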

[14] = read-out: Cytochrome P450 2C19 (Homo sapiens) (UniProt P33261); experiment: LTEA_HepaRG_CYP2C19: Life Technologies and Expression Analysis (LTEA) Assay for CYP2C19 using HepaRG (AID 2283482)
How it was run: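 Human HepaRG liver cells received test chemicals for 48 h (highest 100 uM, half-log dilutions in 0.5% DMSO). CYP2C19 mRNA induction or loss is read by multiplexed qRT-PCR and fitted in both directions versus vehicle.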

CYP2C8 (gene 1558) = experiment: LTEA_HepaRG_CYP2C8: Life Technologies and Expression Analysis (LTEA) Assay for CYP2C8 using HepaRG (AID 2283483)
How it was run: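 CYP2C8 mRNA induction or loss, by qRT-PCR normalized to ACTB/GAPDH/POLR2A, is read in HepaRG cells after 48 h treatment. Concentrations run from 100 uM down in half-log dilutions, with 0.5% DMSO as vehicle and baseline.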

CYP2C9 (gene 1559) = experiment: LTEA_HepaRG_CYP2C9: Life Technologies and Expression Analysis (LTEA) Assay for CYP2C9 using HepaRG (AID 2283484)
How it was run: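 Cells plated 48 h, switched to serum-free induction medium, then treated in duplicate for 48 h at eight concentrations (max 100 uM, 0.5% DMSO). RNA then analysed by qRT-PCR for CYP2C9; curves fitted in both directions relative to DMSO.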

CYP2E1 (gene 1571) = experiment: LTEA_HepaRG_CYP2E1: Life Technologies and Expression Analysis (LTEA) Assay for CYP2E1 using HepaRG (AID 2283485)
How it was run: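 HepaRG cells, plated 48 h, then exposed 48 h in serum-free induction medium to eight half-log concentrations from 100 uM in 0.5% DMSO, duplicate. CYP2E1 mRNA by qRT-PCR, normalized to ACTB/GAPDH/POLR2A; bidirectional fit versus DMSO.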

CYP4A11 (gene 1579) = experiment: LTEA_HepaRG_CYP4A11: Life Technologies and Expression Analysis (LTEA) Assay for CYP4A11 using HepaRG (AID 2283486)
How it was run: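 Readout is CYP4A11 mRNA induction or suppression (qRT-PCR, ACTB/GAPDH/POLR2A normalization) in human HepaRG cells after 48 h chemical treatment, concentrations to 100 uM in 0.5% DMSO, fitted bidirectionally against vehicle.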

Measured: AC50

Sequence of Apoptosis regulator Bcl-2 (Homo sapiens) (P10415 whole entry, looked up): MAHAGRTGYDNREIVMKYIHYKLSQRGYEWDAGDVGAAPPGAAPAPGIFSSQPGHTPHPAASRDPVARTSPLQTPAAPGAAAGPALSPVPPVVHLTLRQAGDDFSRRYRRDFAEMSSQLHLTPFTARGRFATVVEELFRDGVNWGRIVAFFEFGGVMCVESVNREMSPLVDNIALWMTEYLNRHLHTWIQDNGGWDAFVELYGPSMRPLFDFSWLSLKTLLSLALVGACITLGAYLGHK
Sequence of Caspase-3 (Homo sapiens) (P42574 whole entry, looked up): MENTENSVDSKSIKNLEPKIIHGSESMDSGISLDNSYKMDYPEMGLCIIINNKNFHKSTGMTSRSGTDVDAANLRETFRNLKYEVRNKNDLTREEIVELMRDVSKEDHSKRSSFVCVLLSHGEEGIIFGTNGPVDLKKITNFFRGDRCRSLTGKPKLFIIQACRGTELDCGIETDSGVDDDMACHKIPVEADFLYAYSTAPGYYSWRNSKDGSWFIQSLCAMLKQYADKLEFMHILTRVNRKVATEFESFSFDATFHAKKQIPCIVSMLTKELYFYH
Sequence of Cytochrome P450 2C19 (Homo sapiens) (P33261 whole entry, looked up): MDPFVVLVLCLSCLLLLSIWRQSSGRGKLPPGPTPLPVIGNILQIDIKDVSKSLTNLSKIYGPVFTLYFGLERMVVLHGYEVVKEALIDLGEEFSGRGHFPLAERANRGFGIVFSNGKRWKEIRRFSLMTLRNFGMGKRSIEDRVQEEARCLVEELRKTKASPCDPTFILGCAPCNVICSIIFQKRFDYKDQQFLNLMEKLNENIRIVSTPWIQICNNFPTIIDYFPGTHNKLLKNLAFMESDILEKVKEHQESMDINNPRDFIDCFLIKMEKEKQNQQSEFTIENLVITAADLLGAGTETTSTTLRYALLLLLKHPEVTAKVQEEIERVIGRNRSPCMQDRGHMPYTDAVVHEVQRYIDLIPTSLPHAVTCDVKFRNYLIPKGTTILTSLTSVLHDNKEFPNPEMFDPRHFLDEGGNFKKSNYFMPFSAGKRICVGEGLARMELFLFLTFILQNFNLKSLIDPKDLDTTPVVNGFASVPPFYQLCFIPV

Nc1nc(N)nc(NC2CC2)n1
inactive: [1] | [2] | [3] | [4] | [5] | [6] | BCL2L11 (gene 10018) | [7] | [8] | [9] | Caspase-3 (Homo sapiens) | [10] | [11] | [12] | [13] | [14] | CYP2C8 (gene 1558) | CYP2C9 (gene 1559) | CYP2E1 (gene 1571) | CYP4A11 (gene 1579)

CCOP(=S)(OCC)OC(Cl)C(Cl)(Cl)Cl (configuration not stated)
inactive: [1] | [2] | [3] | [4] | [5] | [6] | BCL2L11 (gene 10018) | [7] | [8] | [9] | Caspase-3 (Homo sapiens) | [10] | [11] | [12] | [14] | CYP2C8 (gene 1558) | CYP2C9 (gene 1559) | CYP2E1 (gene 1571) | CYP4A11 (gene 1579)

CCCCN(CC)c1c([N+](=O)[O-])cc(C(F)(F)F)cc1[N+](=O)[O-]
inactive: [1] | [2] | [3] | [4] | [5] | [6] | BCL2L11 (gene 10018) | [7] | [8] | [9] | Caspase-3 (Homo sapiens) | [10] | [12] | CYP2C8 (gene 1558) | CYP2C9 (gene 1559) | CYP2E1 (gene 1571) | CYP4A11 (gene 1579)
active: [11] 35.8 µM | [13] 32 µM | [14] 50 µM

CCOP(=S)(OCC)Oc1ccc2c(C)c(Cl)c(=O)oc2c1
active: [2] 50 µM | [6] 36.6 µM | [11] 4.03 µM | [14] 12.6 µM | CYP2E1 (gene 1571) 31.6 µM | CYP4A11 (gene 1579) 50 µM
inactive: [1] | [3] | [4] | [5] | BCL2L11 (gene 10018) | [7] | [8] | [9] | Caspase-3 (Homo sapiens) | [10] | [12] | CYP2C8 (gene 1558) | CYP2C9 (gene 1559)

Cc1ccn2nc(S(=O)(=O)Nc3c(F)cccc3F)nc2n1
inactive: [1] | [2] | [3] | [4] | [5] | [6] | BCL2L11 (gene 10018) | [7] | [8] | [9] | Caspase-3 (Homo sapiens) | [10] | [11] | [12] | [13] | [14] | CYP2C8 (gene 1558) | CYP2C9 (gene 1559) | CYP2E1 (gene 1571) | CYP4A11 (gene 1579)

CCCOc1nn(C(=O)NS(=O)(=O)c2ccccc2C(=O)OC)c(=O)n1C
inactive: [1] | [2] | [3] | [4] | [5] | [6] | BCL2L11 (gene 10018) | [7] | [8] | [9] | Caspase-3 (Homo sapiens) | [10] | [11] | [12] | [14] | CYP2C8 (gene 1558) | CYP2C9 (gene 1559) | CYP2E1 (gene 1571) | CYP4A11 (gene 1579)
